Holding throughout (design): scale not given: direction of the effect not stated beside the values
Test [1] deals with Protein translocase subunit SecA (Escherichia coli (strain K12)) (UniProt P10408). Kind of test: Assay to Identify E. coli SecA ATPase Inhibitors. The settings on record: 30 µM. The test is classed as functional.
The target of test [2] is T1, Ubiquitin-activating enzyme e1, putative (Leishmania donovani (strain BPK282A1)) (UniProt E9BSI1).
T1 sequence (whole entry): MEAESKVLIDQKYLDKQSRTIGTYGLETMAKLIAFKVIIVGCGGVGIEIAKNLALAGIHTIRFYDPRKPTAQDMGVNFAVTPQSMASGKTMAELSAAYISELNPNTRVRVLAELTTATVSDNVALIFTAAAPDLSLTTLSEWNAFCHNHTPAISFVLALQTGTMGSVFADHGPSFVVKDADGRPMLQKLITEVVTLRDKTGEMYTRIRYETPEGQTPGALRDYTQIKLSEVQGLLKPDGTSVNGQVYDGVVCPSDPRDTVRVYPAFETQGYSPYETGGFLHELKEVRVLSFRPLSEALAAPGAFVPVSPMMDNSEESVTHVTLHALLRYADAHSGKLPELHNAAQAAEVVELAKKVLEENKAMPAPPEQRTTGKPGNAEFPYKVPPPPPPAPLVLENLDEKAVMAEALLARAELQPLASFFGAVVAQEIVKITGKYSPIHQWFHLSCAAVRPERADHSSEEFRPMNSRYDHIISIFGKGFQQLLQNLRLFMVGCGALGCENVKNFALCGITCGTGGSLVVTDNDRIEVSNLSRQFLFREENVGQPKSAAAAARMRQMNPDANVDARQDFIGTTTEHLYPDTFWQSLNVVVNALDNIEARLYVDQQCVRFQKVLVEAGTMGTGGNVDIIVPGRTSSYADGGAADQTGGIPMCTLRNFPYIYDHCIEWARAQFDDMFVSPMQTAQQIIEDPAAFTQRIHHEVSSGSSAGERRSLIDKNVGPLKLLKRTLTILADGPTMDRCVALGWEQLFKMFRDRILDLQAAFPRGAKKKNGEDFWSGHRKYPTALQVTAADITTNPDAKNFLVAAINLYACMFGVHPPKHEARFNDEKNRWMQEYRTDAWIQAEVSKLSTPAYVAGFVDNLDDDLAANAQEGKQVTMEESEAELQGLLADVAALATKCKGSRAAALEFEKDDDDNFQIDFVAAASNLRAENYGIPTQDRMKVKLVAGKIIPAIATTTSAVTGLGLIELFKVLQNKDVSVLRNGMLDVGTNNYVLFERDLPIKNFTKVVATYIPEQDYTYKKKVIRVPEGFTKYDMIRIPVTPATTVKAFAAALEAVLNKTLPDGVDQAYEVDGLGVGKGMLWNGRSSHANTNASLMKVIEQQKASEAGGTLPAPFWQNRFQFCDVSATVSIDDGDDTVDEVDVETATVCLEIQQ
Put plainly: Leishmania donovani Ubiquitin Activating Enzyme (LdE1). As to conditions: 30 µM. The test is classed as functional.

The target of test [3] is AMP-activated protein kinase, AMPK (Homo sapiens) (UniProt P54646+O43741+P54619+Q9UGJ0+Q9Y478+Q13131+Q9UGI9). Put plainly: AMP-dependent Kinase enzyme assay. An in vitro enzyme assay that detects ADP turnover that is directly proportional to AMPK activity. This uses naive AMPK that is activated during the assay with MK-8722. The settings on record: 30 µM. It is filed as functional.

Test [4] has as its target Sialic acid-binding Ig-like lectin 9 (Homo sapiens) (UniProt Q9Y336). Put plainly: Hs-Siglec9 ALPHAscreen SOP 20170721. As to conditions: 10 µM. Background: Alpha assays give light when donor and acceptor beads are brought close together.
For another test, the system named is Trypanosoma cruzi. Kind of test: Trypanosoma cruzi phosphomannomutase and mannose-1-phosphate guanylyltransferase assay. The test is classed as functional. The settings on record: 10 µM.
Test [5] concerns the target T2, Arginase-2, mitochondrial (Homo sapiens) (UniProt P78540).
T2 sequence (whole entry): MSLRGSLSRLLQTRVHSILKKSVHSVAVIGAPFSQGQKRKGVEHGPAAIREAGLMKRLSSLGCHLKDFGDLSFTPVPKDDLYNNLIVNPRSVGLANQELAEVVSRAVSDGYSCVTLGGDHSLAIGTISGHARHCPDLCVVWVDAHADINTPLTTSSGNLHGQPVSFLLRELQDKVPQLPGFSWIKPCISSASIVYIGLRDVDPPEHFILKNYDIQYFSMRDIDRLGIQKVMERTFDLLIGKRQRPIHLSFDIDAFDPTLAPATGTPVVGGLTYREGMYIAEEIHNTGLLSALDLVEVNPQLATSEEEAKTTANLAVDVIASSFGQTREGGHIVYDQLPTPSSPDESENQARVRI
Put plainly: in vitro enzyme assay to detect the production of urea directly proportional to the activity of Arginase II. Note: in the data most compounds retested in dose-response had high values. The settings on record: 33.3 µM. It is filed as functional.

The target of test [6] is T3, Proteasome subunit beta (Trypanosoma cruzi) (UniProt O96673).
T3 sequence (whole entry): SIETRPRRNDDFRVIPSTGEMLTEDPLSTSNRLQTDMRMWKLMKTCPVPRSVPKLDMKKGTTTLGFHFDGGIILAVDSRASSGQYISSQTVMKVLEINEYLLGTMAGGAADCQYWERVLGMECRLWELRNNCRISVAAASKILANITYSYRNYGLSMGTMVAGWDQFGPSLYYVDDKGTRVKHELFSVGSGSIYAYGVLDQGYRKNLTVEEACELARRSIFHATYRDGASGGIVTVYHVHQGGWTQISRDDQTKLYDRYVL
Kind of test: Trypanosoma cruzi proteasome chymotrypsin-like activity (TcProtChymo) assay. Note: in the data most compounds retested in dose-response had high values. It is filed as functional. The settings on record: 9.37 µM.

For the next test, the species on record is Homo sapiens. Kind of test: To identify inhibition of the IFN signalling (Jak-Stat) pathway via expression of an eGFP reporter gene under the control of an IFN-stimulated response element (ISRE) containing MxA promoter. It is filed as functional. As to conditions: 30 µM.
Test [7] concerns the target T4, Tyrosyl-tRNA synthetase, putative (Trypanosoma cruzi (strain CL Brener)) (UniProt Q4DSP6).
T4 sequence (whole entry): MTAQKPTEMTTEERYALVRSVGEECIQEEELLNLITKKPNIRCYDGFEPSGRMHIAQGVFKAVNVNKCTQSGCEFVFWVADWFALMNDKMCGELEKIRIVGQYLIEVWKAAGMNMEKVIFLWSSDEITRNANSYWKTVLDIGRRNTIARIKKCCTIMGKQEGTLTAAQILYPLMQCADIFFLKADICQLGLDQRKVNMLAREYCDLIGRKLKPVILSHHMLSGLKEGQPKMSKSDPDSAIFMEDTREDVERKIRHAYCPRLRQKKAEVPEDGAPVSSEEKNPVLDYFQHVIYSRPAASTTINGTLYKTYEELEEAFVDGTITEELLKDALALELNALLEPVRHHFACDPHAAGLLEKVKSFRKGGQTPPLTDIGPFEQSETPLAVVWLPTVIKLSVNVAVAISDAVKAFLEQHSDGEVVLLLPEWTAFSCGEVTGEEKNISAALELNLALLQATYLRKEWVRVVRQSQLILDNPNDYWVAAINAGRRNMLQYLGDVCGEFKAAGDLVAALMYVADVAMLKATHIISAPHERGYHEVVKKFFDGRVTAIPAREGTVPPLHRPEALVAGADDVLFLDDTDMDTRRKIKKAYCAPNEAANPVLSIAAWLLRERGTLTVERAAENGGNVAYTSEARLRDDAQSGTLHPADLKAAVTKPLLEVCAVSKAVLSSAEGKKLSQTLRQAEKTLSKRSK
Kind of test: Trypanosoma cruzi tyrosyl tRNA synthetase (TcYRS) _High Tyrosine SOP. Note: in the data most compounds retested in dose-response had high values. The test is classed as functional. As to conditions: 30 µM.

In test [8] the target is T4, Tyrosyl-tRNA synthetase, putative (Trypanosoma cruzi (strain CL Brener)). Put plainly: Trypanosoma cruzi tyrosyl tRNA synthetase (TcYRS) SOP. The test is classed as functional. The settings on record: 30 µM.
The target of test [9] is Chromo domain-containing protein 1 (Saccharomyces cerevisiae (strain ATCC 204508 / S288c) (Baker's yeast)) (UniProt P32657). Kind of test: ScCHD-1 Enzyme Inhibition Assay. Note: in the data most compounds retested in dose-response had high values. The test is classed as functional. The settings on record: 30 µM.
Chromo domain-containing protein 1 (Saccharomyces cerevisiae (strain ATCC 204508 / S288c) (Baker's yeast)), sequence (P32657 whole entry, the tested form may be a part): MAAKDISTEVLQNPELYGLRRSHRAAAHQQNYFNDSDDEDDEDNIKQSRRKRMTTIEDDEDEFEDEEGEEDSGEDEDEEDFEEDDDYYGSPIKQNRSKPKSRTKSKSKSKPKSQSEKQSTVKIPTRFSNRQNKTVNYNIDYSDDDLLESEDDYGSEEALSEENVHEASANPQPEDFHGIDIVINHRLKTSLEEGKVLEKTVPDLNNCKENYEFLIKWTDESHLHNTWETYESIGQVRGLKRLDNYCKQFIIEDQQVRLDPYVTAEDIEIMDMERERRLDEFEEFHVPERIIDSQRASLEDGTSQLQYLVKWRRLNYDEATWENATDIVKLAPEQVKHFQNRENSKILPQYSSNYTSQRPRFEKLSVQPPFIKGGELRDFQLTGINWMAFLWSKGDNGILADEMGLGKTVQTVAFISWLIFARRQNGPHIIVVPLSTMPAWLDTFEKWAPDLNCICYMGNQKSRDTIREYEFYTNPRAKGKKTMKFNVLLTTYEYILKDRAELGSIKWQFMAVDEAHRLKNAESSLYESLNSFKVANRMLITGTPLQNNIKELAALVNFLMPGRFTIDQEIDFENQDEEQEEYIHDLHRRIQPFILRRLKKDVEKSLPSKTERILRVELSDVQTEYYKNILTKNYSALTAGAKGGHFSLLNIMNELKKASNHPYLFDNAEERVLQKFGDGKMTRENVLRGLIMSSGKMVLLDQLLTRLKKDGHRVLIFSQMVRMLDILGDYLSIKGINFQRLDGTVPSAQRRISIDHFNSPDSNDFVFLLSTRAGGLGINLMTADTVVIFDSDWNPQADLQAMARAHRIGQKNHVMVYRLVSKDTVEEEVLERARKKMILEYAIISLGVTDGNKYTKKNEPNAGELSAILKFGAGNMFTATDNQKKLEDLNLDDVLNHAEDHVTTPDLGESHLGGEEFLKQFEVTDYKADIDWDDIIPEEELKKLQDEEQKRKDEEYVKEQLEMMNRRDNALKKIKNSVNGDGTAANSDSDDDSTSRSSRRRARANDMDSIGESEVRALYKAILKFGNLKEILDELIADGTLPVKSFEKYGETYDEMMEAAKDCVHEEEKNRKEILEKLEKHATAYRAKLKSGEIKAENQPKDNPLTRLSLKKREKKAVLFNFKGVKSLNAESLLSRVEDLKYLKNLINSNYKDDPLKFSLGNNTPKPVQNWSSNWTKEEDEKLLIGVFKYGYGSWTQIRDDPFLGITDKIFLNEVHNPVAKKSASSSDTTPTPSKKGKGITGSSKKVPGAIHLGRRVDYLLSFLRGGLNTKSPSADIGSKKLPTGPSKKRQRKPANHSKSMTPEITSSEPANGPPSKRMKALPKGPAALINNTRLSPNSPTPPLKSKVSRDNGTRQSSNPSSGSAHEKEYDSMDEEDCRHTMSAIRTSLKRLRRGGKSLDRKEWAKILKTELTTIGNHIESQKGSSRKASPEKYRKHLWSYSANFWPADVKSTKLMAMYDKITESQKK

Molecules are shown by their SMILES. For some of these results: Measured potencies and affinities stand elsewhere.

Sialic acid-binding Ig-like lectin 9 (Homo sapiens), sequence (Q9Y336 whole entry): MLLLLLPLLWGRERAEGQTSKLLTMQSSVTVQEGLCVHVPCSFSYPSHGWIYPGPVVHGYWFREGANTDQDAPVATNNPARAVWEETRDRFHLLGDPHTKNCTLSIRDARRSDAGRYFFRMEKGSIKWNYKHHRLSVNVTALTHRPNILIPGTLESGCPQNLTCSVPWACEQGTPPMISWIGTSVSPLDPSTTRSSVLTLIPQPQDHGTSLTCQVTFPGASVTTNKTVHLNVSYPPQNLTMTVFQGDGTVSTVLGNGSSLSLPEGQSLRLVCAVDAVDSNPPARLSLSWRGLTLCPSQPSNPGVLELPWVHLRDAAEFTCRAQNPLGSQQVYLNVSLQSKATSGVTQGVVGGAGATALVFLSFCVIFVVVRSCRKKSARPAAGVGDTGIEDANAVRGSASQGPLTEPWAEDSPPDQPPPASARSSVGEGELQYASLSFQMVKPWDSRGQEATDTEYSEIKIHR
Protein translocase subunit SecA (Escherichia coli (strain K12)), sequence (P10408 whole entry): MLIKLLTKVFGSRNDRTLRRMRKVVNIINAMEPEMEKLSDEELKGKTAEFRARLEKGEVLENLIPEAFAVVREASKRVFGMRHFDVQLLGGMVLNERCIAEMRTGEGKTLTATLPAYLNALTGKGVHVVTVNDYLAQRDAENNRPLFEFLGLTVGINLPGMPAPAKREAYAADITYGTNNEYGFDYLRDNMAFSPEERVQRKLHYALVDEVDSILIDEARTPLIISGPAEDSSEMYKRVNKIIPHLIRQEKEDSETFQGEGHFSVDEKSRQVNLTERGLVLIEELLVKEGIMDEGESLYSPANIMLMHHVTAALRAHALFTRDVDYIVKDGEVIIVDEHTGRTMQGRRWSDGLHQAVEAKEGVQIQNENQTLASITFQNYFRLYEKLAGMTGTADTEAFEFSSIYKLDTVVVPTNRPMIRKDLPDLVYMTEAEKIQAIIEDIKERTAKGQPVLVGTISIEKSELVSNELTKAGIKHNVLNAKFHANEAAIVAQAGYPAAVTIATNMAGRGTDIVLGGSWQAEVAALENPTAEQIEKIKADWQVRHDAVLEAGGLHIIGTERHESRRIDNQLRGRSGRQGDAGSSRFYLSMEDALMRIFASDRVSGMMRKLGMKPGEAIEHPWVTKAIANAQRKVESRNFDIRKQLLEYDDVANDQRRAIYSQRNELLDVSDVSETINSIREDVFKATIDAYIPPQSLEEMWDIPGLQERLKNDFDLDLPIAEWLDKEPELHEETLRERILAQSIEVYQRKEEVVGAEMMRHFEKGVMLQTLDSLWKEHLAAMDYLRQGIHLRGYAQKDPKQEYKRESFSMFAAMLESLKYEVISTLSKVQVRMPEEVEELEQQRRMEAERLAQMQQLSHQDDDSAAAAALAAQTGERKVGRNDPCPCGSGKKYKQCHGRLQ

Turning to `CCN(CC)Cc1ccc(C(=O)N2CCN(CC(C)O)CC2)cc1` (stereo not drawn), the Percent Effect in [1] is -4.12%; in [2], 0%; in test [3] it was -3.46%; in [4], 8.13%; in the test on Trypanosoma cruzi, -0.472%; in test [5] it was -2.81%. For the same compound, the Percent Effect was -4.5% in test [6]; -2.61% in the test filed under Homo sapiens; 4.43% in [7]; 1.24% in [8]; 0.847% in test [9].
As to `COc1ccc(NC(=O)CNc2ccc(Br)cc2F)cc1`, the Percent Effect in [1] was -3.43%; in [2], 5.26%; in test [3], 9.89%; in test [4], 2.32%; in the test on Trypanosoma cruzi, -0.487%; in test [5], 0%. The Percent Effect in test [6] was 17.7%; in the test filed under Homo sapiens, 39.2%; in test [7], -14.9%; in test [8], -13%; in test [9], -4.78%.
Regarding `CC[C@@]1(O)CCN(C(=O)c2ccc(SC)cc2)C[C@H]1O`, the Percent Effect in test [1] was -4.3%; in [2] it was 4.17%; in test [3], 0.43%; in [4], 1.71%; in the test on Trypanosoma cruzi, 6.9%; in test [5] it was -0.442%. Further, the Percent Effect was 10.9% in test [6]; 3.45% in the test listed under Homo sapiens; 4.21% in test [7]; 5.13% in test [8]; -3.41% in test [9].
Turning to `Cc1nc(CNC(=O)NCC(O)c2ccc(F)c(F)c2)cs1` (stereo not drawn), the Percent Effect in [1] is -1.38%; in [2], 10.8%; in test [3] it was 1.17%; in test [4] it was -3.81%; in the test with Trypanosoma cruzi, 3.25%; in [5] it was -3.51%. Further, the Percent Effect is 16.3% in [6]; 23.3% in the test listed under Homo sapiens; 7.92% in test [7]; 18.3% in test [8]; -5.03% in test [9].
Consider `Cc1ccc(CCC(=O)N(C)CCN2CCOCC2)c(C)c1`, for which the Percent Effect was -0.772% in test [1]; -5.26% in test [2]; 4.45% in test [3]; 4.55% in test [4]; -0.487% in the test with Trypanosoma cruzi; -7.1% in test [5]. Further, the Percent Effect was 17% in test [6]; -17.1% in the test filed under Homo sapiens; 6.38% in test [7]; 5.2% in [8]; 4.92% in [9].
As to `CCOc1ccc(CNCCCn2ccnc2)cc1Br`, the Percent Effect in test [1] was -0.283%; in test [2], 12%; in test [3] it was -3.14%; in [4], 3.52%; with Trypanosoma cruzi, -3.34%; in [5], -6.51%. The Percent Effect was 12.8% in test [6]; 9.57% in the test filed under Homo sapiens; 6.35% in [7]; 10.3% in [8]; -10.4% in test [9].
Take `CC(O)CN1CCN(C(=O)c2cccn2Cc2ccncc2)CC1` (stereo not drawn): the Percent Effect in [1] was -5.17%; in test [2] it was 10.1%; in test [3] it was 0.216%; in test [4], 10.1%; in the test on Trypanosoma cruzi, 2.74%; in test [5] it was 2.66%. Moreover, the Percent Effect in test [6] was -2.38%; in the test listed under Homo sapiens, 3.13%; in [7], 0.493%; in test [8] it was 13.9%; in test [9] it was -8.49%.
As for `CN(Cc1ccc(F)cc1)CC1(O)CCN(C(=O)c2cccn2C)C1` (stereo not drawn), the Percent Effect is -6.43% in [1]; 13.3% in [2]; 2.06% in test [3]; 5.19% in [4]; 3.15% in the test on Trypanosoma cruzi; -4.43% in [5]. Also, the Percent Effect was 0.969% in [6]; 3% in the test listed under Homo sapiens; 6.38% in [7]; 8.97% in [8]; -9.32% in test [9].

Values taken from ChEMBL document CHEMBL3988442, “University of Dundee, Small-Polar-MMV Screening Library” (2021).
